The source of these data is PubChem BioAssay (NCATS).

Structures are written as SMILES. Values joined by “and” are separate entries in the source; they are usually repeats but may differ in a detail not shown here. Equal values may be shown once. Records with an inconclusive call do not appear. Active and inactive are the calls of the source. Unless noted, calls follow the shape of the full dose curve.

The nature of test [1]: qHTS assay for small molecule agonists of retinoid X receptor alpha signaling (AID 588544).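 As to activation: 0% = DMSO basal wells and 100% = reference agonist.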 Conditions: HEK293T RXRa-UAS-bla, beta-lactamase reporter, 18 h; 530 nm emission.
Test [2] addresses Retinoic acid receptor RXR-alpha (Homo sapiens) (UniProt P19793). The description is as above. The note with it: HEK293T RXRa-UAS-bla, beta-lactamase reporter, 18 h; series mostly up to 76.7 µM.
The target of test [3] is Thyroid hormone receptor beta (Homo sapiens) (UniProt P10828). The test is described as follows: qHTS assay for small molecule agonists of thyroid hormone receptor beta signaling (AID 588545).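 Also: 0% = DMSO only and 100% = 10 nM T3.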 Conditions: TR-UAS-bla GripTite HEK 293, beta-lactamase ratio, agonist mode, 18 h, percent of T3 response, DMSO as zero; series mostly up to 76.7 µM. The method, boiled down:
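Efficacy and EC50 values derive from Hill fits of qHTS titration data, normalized to 10 nM T3 and DMSO-only wells. HEK 293 reporter cells were stimulated for 18 hrs at 37 C, with beta-lactamase activity measured by CCF4 fluorescence.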

Test [4] in a line: qHTS assay for small molecule antagonists of retinoid X receptor alpha signaling (AID 588546; active = well fitted inhibition curve with a large enough effect in the signal ratio, with a control signal flat, not every such curve was filed as active; the % refers to the signal ratio;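 also: cells stimulated with 9-cis-retinoic acid as agonist; % is scaled to controls: 0 for no effect and ±100 for the full control effect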). Conditions: HEK293T RXRa-UAS-bla, beta-lactamase ratio, antagonist mode; measured here: W530 green channel, cytotoxicity proxy. The method, boiled down:
(§1)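 Beta-lactamase reporter inhibition, read as CCF4 fluorescence ratio (ex 405, em 460/530 nm) after 2 h at RT. HEK293T UAS-bla cells, 2500/well, were stimulated with 9-cis-RA at 500 or 100 nM final alongside test compound for 18 h at 37 C.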
In general terms: In qHTS, concentration-response curves come from the screen itself.

For test [5], the target named is Retinoic acid receptor RXR-alpha (Homo sapiens) (UniProt P19793). The test is described as above. The note with it: HEK293T RXRa-UAS-bla, beta-lactamase ratio, antagonist mode. In a few lines:
as §1

Test [6] has as its target Thyroid hormone receptor beta (Homo sapiens) (UniProt P10828). The test is described as follows: qHTS assay for small molecule antagonists of thyroid hormone receptor beta signaling (AID 588547; active = well fitted inhibition curve with a large enough effect in the signal ratio, with a control signal flat, not every such curve was filed as active; the % refers to the signal ratio;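 also: cells stimulated with 0.4 nM T3 agonist during compound exposure; % is scaled to controls: 0 for no effect and ±100 for the full control effect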). The note with it: TR-UAS-bla HEK293, beta-lactamase ratio, antagonist mode, 18 h. In a few lines:
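TR-UAS-bla GripTite HEK293 cells in 2% charcoal/dextran FBS medium; compounds 0.59 nM to 92 uM with T3 at 0.4nM final, 18 h at 37 C. Beta-lactamase read by CCF4 fluorescence (460/530 nm); Hill fits gave IC50 and efficacy.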

Test [7] concerns the target Voltage-gated inwardly rectifying potassium channel KCNH2 (Homo sapiens) (UniProt Q12809). Kind of test: qHTS Assay for Small Molecule Inhibitors of the Human hERG Channel Activity (AID 588834; active = well fitted curve in the direction sought with a large enough effect; an effect the other way counts as inactive or inconclusive;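 also: top concentration of the series differs between compounds; % is scaled to controls: 0 for no effect and ±100 for the full control effect; lower thallium flux fluorescence means stronger hERG block; nearly all actives have a fitted effect of over 50% in size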). Conditions: U2OS BacMam hERG, FluxOR thallium flux fluorescence; series mostly up to 46.1 µM. In a few lines:
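Blockade is seen as reduced FluxOR thallium-flux fluorescence in U2OS cells expressing hERG from a BacMam construct, in Opti-MEM with 2% FCS. Concentration-response data fitted to the Hill equation for AC50.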

The target of test [8] is Glucagon-like peptide 1 receptor (Homo sapiens) (UniProt P43220). Kind of test: qHTS of GLP-1 Receptor Agonists: LOPAC Validation (AID 624148; active = well fitted curve in the direction sought with a large enough effect; an effect the other way counts as inactive or inconclusive;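 also: 0% is about no effect; higher luminescence signal means agonism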). Conditions: GLP-1R agonist cell assay; series mostly up to 46.1 µM. In a few lines:
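HEK293 cells stably co-expressing GLP-1R and a cAMP-responsive luciferase reporter, plated 12 hours before compound, then incubated 4-6 hr at 37 deg C. Luminescence read 12 min after detection reagent.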

The nature of test [9]: HTS Assay for Allosteric Antagonists of the Human D2 Dopamine Receptor: Hit Validation in HTRF (AID 624455; active = well fitted curve in the direction sought with a large enough effect; an effect the other way counts as inactive or inconclusive;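 also: stable D1 dopamine receptor cell line scored for blocking the D1 response; % is scaled to controls: 0 for no effect and ±100 for the full control effect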). Conditions: Cells stably expressing D1 dopamine receptor, inhibition mode; series mostly up to 46.1 µM. The method, boiled down: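 First, antagonism was screened by calcium flux in a force-coupled, inducible Hek293 Trex D2 line challenged with EC80 dopamine. Hits then went into an HTRF assay in cells stably expressing D1, testing inhibition of the D1 response.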

Test [10] is described as follows: qHTS assay for small molecule agonists of the antioxidant response element (ARE) signaling pathway (AID 651741; active = well fitted activation curve with a large enough effect in the signal ratio; the % refers to the signal ratio; also: potency is read from the fitted curve at half-maximal effect; as to activation: % of control where 0% means no effect). Conditions: HepG2 ARE-bla reporter, beta-lactamase FRET ratio, 16 h; series mostly up to 96 µM. In a few lines:
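CellSensor ARE-bla HepG2 cells (2,000/well) carrying ARE-driven beta-lactamase, exposed 16 h at 37 C. LiveBLAzer B/G FRET substrate added for 2 h at room temperature; fluorescence intensity read.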

Test [11] addresses Vitamin D3 receptor (Homo sapiens) (UniProt P11473). Kind of test: qHTS assay for small molecule antagonists of vitamin D receptor signaling (AID 588541).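 Also: receptor activated by calcitriol during compound treatment; % is scaled to controls: 0 for no effect and ±100 for the full control effect.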 The note with it: HEK293T VDR-UAS-bla, beta-lactamase ratio, antagonist mode; series mostly up to 76.7 µM. The method, boiled down:
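VDR-UAS-bla HEK293T cells in 2% charcoal-stripped FBS were stimulated with 1-alpha,25-dihydroxyvitamin D3 (3 nM final) plus compound for 16 h at 37 C. The beta-lactamase CCF4 readout was normalized to 50 nM agonist and DMSO, and Hill fits gave IC50.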

The target is the same in test [12]. Kind of test: qHTS assay for small molecule agonists of vitamin D receptor signaling (AID 588543).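 Also: 0% = DMSO basal and 100% = reference agonist control.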 The note with it: HEK293T VDR-UAS-bla, beta-lactamase ratio, 16 h; series mostly up to 76.8 µM. In a few lines: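 Measured: β-lactamase reporter activity (CCF4, 405 nm excitation, 460/530 nm emission) in HEK293T VDR-UAS-bla cells after 16 h compound exposure at 37 °C. Normalization against 50 nM 1α,25-dihydroxyvitamin D3 and DMSO; Hill-fit EC50.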

The target in test [13] is Luciferin 4-monooxygenase (Photinus pyralis) (UniProt P08659). The test is described as follows: Biochemical firefly luciferase enzyme assay for NPC (AID 624030; active = well fitted curve in the direction sought with a large enough effect; an effect the other way counts as inactive or inconclusive;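 also: purified P. pyralis luciferase at 10 nM with luciferin and ATP substrate; 0% = DMSO and -100% = full luciferase inhibition by PTC124 control; nearly all actives have a fitted effect of over 70% in size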). Conditions: purified P. pyralis luciferase, luminescence, 5 min; series mostly up to 58.6 µM. The method, boiled down: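 Purified P. pyralis luciferase at 10 nM in 50 mM Tris Acetate (final), luminescence read within 5 minutes of enzyme addition to compounds. Activity normalised to PTC124 versus DMSO; concentration-response curves classed by r2, magnitude and activity.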

Test [14] is described as follows: S16 Schwann cell viability assay (CellTiter-Glo assay) (AID 624031; active = well fitted curve in the direction sought with a large enough effect; an effect the other way counts as inactive or inconclusive;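 also: cellular ATP luminescence as a viability measure; plate controls were DMSO-treated cells for no effect and cell-free wells for full effect; nearly all actives have a fitted effect of over 70% in size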). The note with it: S16 rat Schwann cells viability, 24 h; series mostly up to 57.5 µM. The method, boiled down:
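This viability control uses native rat S16 Schwann cells grown in DMEM plus 10% FBS. After a 24 h compound treatment at 37 °C, CellTiter-Glo luminescence reports ATP content, scaled against DMSO-treated and cell-free wells.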
(In ATP-based viability assays light output follows the ATP content of the culture.)

Test [15] is described as follows: S16 Schwann cell PMP22 intronic element firefly luciferase assay (AID 624032; active = well fitted curve in the direction sought with a large enough effect; an effect the other way counts as inactive or inconclusive; also: nearly all actives have a fitted effect of over 30% in size; also: potency is read from the fitted curve at half-maximal effect). Conditions: S16 rat Schwann cells, PMP22 element FLuc, 24 h; series mostly up to 57.5 µM. The method, boiled down:
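Rat S16 Schwann cells stably carrying firefly luciferase driven by a PMP22 intronic element, in 10% FBS, treated 24 h at 37 C. ONE-Glo luminescence normalized to PTC124 control and DMSO (0%); curves classed by r2, magnitude and activity.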

Test [16] is described as follows: qHTS assay for small molecule activators of the p53 signaling pathway (AID 651743; active = well fitted activation curve with a large enough effect in the signal ratio, not every such curve was filed as active; the % refers to the signal ratio; also: % of control where 0% means no effect). Conditions: HCT-116 p53RE-bla, beta-lactamase FRET ratio, 16 h; activation: stronger effect = higher value. In a few lines: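 p53RE-bla HCT-116 cells carrying a beta-lactamase reporter under p53 response elements were exposed to compounds for 16 hours at 37 C. Reporter activity read as fluorescence after 2 hours at room temperature with LiveBLAzer B/G FRET substrate.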

The nature of test [17]: S16 Schwann cell PMP22 intronic element beta-lactamase assay (AID 624044).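 Also: 0% = DMSO and -100% = potassium clavulanate positive control; nearly all actives have a fitted effect of over 15% in size.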 The note with it: S16 rat Schwann cells, PMP22 element beta-lactamase FRET, 24 h; series mostly up to 38.3 µM. In a few lines:
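Rat S16 Schwann cells with beta-Lac driven by a PMP22 intronic element, compound-treated 24 h at 37 °C. LiveBLAzer FRET B/G read: 460 nm normalized to potassium clavulanate vs DMSO; 535 nm FRET as viability; concentration-effect curves classified.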

Chain of Luciferin 4-monooxygenase (Photinus pyralis) (P08659 whole entry, looked up): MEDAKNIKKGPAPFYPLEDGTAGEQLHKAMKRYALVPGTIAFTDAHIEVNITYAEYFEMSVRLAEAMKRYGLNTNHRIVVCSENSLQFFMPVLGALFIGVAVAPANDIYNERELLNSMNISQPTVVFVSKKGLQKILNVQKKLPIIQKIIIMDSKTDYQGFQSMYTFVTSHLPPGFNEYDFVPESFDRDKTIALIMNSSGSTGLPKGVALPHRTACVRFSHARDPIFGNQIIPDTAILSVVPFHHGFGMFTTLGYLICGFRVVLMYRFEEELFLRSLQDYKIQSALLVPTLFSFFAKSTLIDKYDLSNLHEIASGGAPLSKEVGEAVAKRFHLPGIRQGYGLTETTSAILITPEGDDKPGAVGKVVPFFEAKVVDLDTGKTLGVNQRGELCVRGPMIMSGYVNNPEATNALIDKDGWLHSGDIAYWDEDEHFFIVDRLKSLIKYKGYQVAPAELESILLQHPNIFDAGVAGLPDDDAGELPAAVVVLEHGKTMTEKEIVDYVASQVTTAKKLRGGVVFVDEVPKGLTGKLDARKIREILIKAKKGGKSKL
Chain of Retinoic acid receptor RXR-alpha (Homo sapiens) (P19793 whole entry, looked up): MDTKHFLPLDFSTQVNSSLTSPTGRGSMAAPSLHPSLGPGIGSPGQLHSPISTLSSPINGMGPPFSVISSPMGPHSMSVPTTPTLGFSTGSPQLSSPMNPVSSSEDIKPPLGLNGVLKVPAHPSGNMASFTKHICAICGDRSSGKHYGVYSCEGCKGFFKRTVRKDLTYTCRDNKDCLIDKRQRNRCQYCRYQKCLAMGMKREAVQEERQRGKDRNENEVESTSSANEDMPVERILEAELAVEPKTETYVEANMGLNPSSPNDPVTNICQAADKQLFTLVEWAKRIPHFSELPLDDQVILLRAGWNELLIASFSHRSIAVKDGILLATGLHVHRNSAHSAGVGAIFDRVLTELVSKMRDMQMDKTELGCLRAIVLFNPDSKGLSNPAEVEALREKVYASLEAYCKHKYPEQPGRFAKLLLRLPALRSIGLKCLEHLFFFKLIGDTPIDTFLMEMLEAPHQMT
Chain of Voltage-gated inwardly rectifying potassium channel KCNH2 (Homo sapiens) (Q12809 whole entry, looked up): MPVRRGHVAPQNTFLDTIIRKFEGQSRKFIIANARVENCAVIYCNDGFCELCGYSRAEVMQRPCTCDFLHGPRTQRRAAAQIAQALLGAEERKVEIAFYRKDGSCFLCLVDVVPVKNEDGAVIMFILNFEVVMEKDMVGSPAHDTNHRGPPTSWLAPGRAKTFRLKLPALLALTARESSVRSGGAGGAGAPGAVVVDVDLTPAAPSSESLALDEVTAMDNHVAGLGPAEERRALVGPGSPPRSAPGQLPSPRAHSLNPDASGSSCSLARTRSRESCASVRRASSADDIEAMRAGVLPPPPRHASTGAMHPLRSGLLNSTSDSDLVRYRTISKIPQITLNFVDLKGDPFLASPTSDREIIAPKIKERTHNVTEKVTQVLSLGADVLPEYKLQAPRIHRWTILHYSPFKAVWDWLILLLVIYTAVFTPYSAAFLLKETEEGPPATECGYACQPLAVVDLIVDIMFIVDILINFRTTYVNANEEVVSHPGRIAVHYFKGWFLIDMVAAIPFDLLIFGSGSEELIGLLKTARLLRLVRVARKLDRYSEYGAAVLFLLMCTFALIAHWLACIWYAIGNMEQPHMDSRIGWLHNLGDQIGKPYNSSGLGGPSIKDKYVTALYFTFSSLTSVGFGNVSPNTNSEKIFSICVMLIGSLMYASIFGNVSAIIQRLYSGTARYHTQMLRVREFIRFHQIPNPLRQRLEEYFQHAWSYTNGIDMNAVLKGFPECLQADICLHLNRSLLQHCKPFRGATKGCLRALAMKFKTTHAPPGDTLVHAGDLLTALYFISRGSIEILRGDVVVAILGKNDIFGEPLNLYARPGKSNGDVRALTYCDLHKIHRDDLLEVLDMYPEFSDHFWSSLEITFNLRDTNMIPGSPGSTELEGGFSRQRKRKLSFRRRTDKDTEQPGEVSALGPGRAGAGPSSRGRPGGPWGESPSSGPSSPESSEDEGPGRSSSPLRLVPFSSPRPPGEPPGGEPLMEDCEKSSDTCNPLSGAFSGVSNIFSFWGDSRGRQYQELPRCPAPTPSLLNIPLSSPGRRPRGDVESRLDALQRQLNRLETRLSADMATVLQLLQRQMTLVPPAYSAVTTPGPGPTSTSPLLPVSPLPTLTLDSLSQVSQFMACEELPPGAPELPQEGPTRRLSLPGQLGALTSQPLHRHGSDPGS
Chain of Thyroid hormone receptor beta (Homo sapiens) (P10828 whole entry, looked up): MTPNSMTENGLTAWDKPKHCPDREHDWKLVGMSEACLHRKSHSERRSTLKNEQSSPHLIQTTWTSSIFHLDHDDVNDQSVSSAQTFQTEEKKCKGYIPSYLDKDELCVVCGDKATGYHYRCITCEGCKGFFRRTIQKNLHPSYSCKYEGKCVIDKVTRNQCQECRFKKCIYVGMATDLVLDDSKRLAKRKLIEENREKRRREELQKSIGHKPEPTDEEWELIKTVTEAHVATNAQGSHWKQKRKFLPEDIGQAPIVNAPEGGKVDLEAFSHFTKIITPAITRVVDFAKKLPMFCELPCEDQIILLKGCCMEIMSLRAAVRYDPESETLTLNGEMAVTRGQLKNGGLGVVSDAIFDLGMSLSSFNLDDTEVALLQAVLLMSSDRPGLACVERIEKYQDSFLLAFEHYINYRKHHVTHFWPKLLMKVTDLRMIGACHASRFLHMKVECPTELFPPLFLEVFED
Chain of Vitamin D3 receptor (Homo sapiens) (P11473 whole entry, looked up): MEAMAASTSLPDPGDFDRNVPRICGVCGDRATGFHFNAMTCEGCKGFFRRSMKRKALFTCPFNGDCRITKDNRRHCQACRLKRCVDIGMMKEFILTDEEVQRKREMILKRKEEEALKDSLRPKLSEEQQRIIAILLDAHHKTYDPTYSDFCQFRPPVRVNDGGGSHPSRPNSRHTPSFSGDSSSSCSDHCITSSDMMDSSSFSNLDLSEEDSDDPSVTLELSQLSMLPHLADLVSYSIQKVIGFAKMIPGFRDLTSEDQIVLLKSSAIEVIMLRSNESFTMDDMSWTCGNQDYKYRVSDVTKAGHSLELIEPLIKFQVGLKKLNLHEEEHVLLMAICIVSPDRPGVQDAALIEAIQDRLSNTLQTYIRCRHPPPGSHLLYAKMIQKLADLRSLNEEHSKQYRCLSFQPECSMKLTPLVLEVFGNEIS
Chain of Glucagon-like peptide 1 receptor (Homo sapiens) (P43220 whole entry, looked up): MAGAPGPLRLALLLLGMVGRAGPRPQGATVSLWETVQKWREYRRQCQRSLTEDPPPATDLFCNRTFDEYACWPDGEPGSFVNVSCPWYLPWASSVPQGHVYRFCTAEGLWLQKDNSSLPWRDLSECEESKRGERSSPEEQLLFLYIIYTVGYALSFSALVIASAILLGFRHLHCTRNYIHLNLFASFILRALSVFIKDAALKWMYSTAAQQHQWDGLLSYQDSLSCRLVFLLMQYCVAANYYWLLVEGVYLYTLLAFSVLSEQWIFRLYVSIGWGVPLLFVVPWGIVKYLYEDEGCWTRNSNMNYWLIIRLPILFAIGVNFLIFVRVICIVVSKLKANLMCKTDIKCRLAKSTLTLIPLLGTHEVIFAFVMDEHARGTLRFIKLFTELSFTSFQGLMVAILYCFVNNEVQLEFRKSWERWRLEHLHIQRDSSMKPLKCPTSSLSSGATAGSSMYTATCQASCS

As to `O=C1C=CC(=O)C=C1`, the max response was -3.86% in test [1], 4.26% in test [4] and -9.47% (inactive) in test [5]. For the same compound, the Potency result in [2], in test [7] and in [9] was “inactive” in each case. For the same compound, the result in [3] and in [8] was inactive. The activity change % (negative = inhibition) in test [6] was -10.9% (inactive). Further, the Potency in [10] is 47.3 µM (active).

Take `O=C/C=C/c1ccccc1`: the Potency entry in [11], in [2], in [7], in [13], in test [14] and in test [15] was “inactive” throughout. Besides, the result in [12] and in test [3] was inactive. Also, the max response was 4.89% and -11.3% in test [1]; -5.91% and -8.21% in test [4]; 12.1% (inactive) and 26.2% (inactive) in test [5]. In addition, the activity change % (negative = inhibition) in [6] is 12.8% (inactive) and -9.11% (inactive). Further, the activation in test [16] was -1.3% (inactive) and 1.6% (inactive).

Take `O=[N+]([O-])c1ccccc1`: the max response in test [1] was -10.6% and -11.5%; in [4], -18.4%; in test [5], -0.8% (inactive). Further, the Potency entry in [2], in test [13], in test [14], in test [15], in [17] and in test [10] was “inactive” each time. In addition, the result in test [3] was inactive. Moreover, in test [6], the activity change % (negative = inhibition) is -11.4% (inactive). Further, the activation in test [16] is 2.6% (inactive) and -2.69% (inactive).

Consider `CCCCCl`, for which the Potency result in test [11], in test [2], in test [7], in test [13], in test [14] and in test [15] was “inactive” in each case. In addition, the Potency entry in test [17] and in [10] was “inactive” each time. The result in [12] and in test [3] was inactive. Besides, the max response is -0.522% in [1], -8.74% in test [4] and 21% (inactive) in test [5]. The activation in test [16] was -4.24% (inactive).

Consider `CCOP(=O)(OCC)O/C(=C/Cl)c1ccc(Cl)cc1Cl`, for which the Potency entry in test [11], in test [2], in [7], in [13], in [14] and in [15] was “inactive” in each case. In addition, the outcome in test [12] and in test [3] was inactive. Also, the max response was 10.8% in [1]; 4.06% and 8.46% in [4]; -33.2% (inactive) and -25.5% (inactive) in [5]. Moreover, in test [6], the activity change % (negative = inhibition) was -5.99% (inactive). Moreover, the Potency in test [10] was 30.6 µM (active). For the same compound, the activation in [16] was -2.13% (inactive) and -0.49% (inactive).

`CCCSP(=O)(OCC)SCCC`: the Potency entry in test [11], in test [2] and in test [13] was “inactive” in each case. In addition, the outcome in test [12] and in [3] was inactive. For the same compound, the max response in test [1] was -4.11%; in test [4], -12.4%; in test [5] it was -0.503% (inactive). Also, in test [6], the activity change % (negative = inhibition) was 4.95% (inactive).

Consider `Clc1ccccc1Cl`, for which the Potency entry in test [11], in test [2], in [7], in test [13], in test [14] and in [15] was “inactive” throughout. The result in test [12] and in [3] was inactive. Moreover, the max response in test [1] was -11.2%; in test [4], 5.72%; in test [5], 14.3% (inactive).

As for `C[C@H]1CC[C@@H]2[C@@H](C)[C@H]3[C@H](C[C@H]4[C@@H]5CC=C6CC(O[C@@H]7O[C@H](CO)[C@H](O)[C@H](O[C@@H]8O[C@H](CO)[C@@H](O)[C@H](O)[C@H]8O)[C@H]7O[C@H]7O[C@@H](C)[C@H](O)[C@@H](O)[C@H]7O)CC[C@]6(C)[C@H]5CC[C@]34C)N2C1` (stereo partly specified), the Potency result in test [11], in test [7] and in test [13] was “inactive” in each case. The outcome in test [12] was inactive. Besides, the Potency in test [15] was 28.7 µM (active).

With `CC(C)Nc1ccc(Nc2ccccc2)cc1`, the result in test [12] and in [3] was inactive. For the same compound, in test [10], the Potency is 47.3 µM (active).
